Only some compounds are listed: those with a hit (about 0.84% of all), similar ones and a draw of the others.
SRC3 TRFRET art = counter-screen for PPARgamma SRC-3 recruitment agonists: TR-FRET artefact; AID 1048; actives 0.39% (n = 99,000); PPARgamma/SRC-3 format; stronger effect = higher value; TR-FRET ratio at 8 µM
PPARg SRC-3 ag = PPARgamma-driven SRC-3 recruitment agonism. biochemical PPARgamma/SRC-3 coactivator recruitment assay. activation, % at 8 µM. actives 0.26% (n = 200,000). AID 731; in the data active = activation above about 23%
Target sequence (P37231 whole entry, looked up): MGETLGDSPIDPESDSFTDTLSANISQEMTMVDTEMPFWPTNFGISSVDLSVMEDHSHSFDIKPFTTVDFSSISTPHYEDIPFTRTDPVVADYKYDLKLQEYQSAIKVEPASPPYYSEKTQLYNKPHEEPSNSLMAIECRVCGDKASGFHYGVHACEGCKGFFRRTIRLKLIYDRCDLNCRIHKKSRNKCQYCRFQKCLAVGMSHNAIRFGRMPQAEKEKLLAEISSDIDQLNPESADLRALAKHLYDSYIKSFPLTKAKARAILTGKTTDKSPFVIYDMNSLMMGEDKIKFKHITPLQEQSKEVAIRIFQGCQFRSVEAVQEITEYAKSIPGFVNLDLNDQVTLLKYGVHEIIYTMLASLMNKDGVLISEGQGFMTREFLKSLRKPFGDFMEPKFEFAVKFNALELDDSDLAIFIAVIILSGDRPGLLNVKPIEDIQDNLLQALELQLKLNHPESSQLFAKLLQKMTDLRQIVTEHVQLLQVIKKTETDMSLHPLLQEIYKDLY
SRC1 TRFRET art = counter-screen for PPARgamma SRC-1 recruitment agonists: TR-FRET artefact. TR-FRET detection artefact counter-screen, emission ratio; stronger effect = higher value. TR-FRET ratio at 8 µM. actives 0.34% (n = 99,000); in the data active = TR-FRET ratio above about 2300
PPARg SRC1 recr = PPARgamma-driven SRC-1 recruitment agonism. activation, % at 8 µM. PPARgamma-SRC-1 coactivator recruitment biochemical assay. AID 631. actives 0.41% (n = 200,000). P37231; in the data active = activation above about 19%
SRC2 TRFRET art = flags TR-FRET format artefacts in PPARgamma SRC-2 recruitment agonist screen; TR-FRET ratio at 8 µM; TR-FRET artefact counter-screen; stronger effect = higher value; actives 0.4% (n = 200,000)
PPARg SRC2 recr = PPARgamma-driven SRC-2 recruitment agonism; PPARgamma LBD-SRC-2 recruitment, biochemical; actives 0.34% (n = 200,000); P37231; activation, % at 8 µM; in the data active = activation above about 22%
A number is an active result. Rule as the data show it, unless noted: active = TR-FRET ratio above about 2000; inactive = the rest.

`Cc1cc(NC(=O)CSc2nncn2N)no1` gave SRC3 TRFRET art inactive, PPARg SRC-3 ag inactive, SRC1 TRFRET art inactive, PPARg SRC1 recr inactive, SRC2 TRFRET art inactive and PPARg SRC2 recr inactive.
Screening CSc1ccc(C(=O)C2CCCN(C(=O)c3csc(C(C)=O)c3)C2)cc1 (stereo not drawn) returned SRC3 TRFRET art inactive, PPARg SRC-3 ag inactive, SRC1 TRFRET art inactive, PPARg SRC1 recr inactive, SRC2 TRFRET art inactive and PPARg SRC2 recr inactive.
Screening COc1ccc(NC(=O)COC(=O)c2cccc(S(=O)(=O)N(C)C)c2)cc1 returned SRC3 TRFRET art inactive, PPARg SRC-3 ag inactive, SRC1 TRFRET art inactive, PPARg SRC1 recr 24, SRC2 TRFRET art inactive and PPARg SRC2 recr inactive.
Screening O=C(CSc1nc(C2CC2)nc2ccccc12)N1c2ccccc2Sc2ccc(C(F)(F)F)cc21 returned PPARg SRC-3 ag inactive, PPARg SRC1 recr inactive, SRC2 TRFRET art 1994 and PPARg SRC2 recr inactive.
Cc1occc1C(=O)N/N=C/c1ccc(Br)s1 was read as SRC3 TRFRET art inactive, PPARg SRC-3 ag inactive, SRC1 TRFRET art inactive, PPARg SRC1 recr 22.2, SRC2 TRFRET art inactive and PPARg SRC2 recr inactive.
Screening Cc1cc(C)c(C(=O)N2CCCC(CNC(=O)C3(c4ccc(Cl)cc4)CC3)C2)c(=O)[nH]1 (stereo not drawn) returned SRC3 TRFRET art inactive, PPARg SRC-3 ag inactive, SRC1 TRFRET art inactive, PPARg SRC1 recr inactive, SRC2 TRFRET art inactive and PPARg SRC2 recr inactive.
CC(=O)Oc1cc2c(cc1Cl)C(c1cccs1)CC1(CC(C)(C)NC(=S)N1)O2 (stereo not drawn) was read as SRC3 TRFRET art inactive, PPARg SRC-3 ag inactive, SRC1 TRFRET art inactive, PPARg SRC1 recr inactive, SRC2 TRFRET art inactive and PPARg SRC2 recr inactive.
Screening O=c1c(Cl)c(Nc2cccc(Cl)c2)cnn1-c1nc2ccccc2s1 returned SRC3 TRFRET art 2400, PPARg SRC-3 ag inactive, SRC1 TRFRET art inactive, PPARg SRC1 recr inactive, SRC2 TRFRET art 2092 and PPARg SRC2 recr inactive.
Screening CC(=O)c1c(N2CCN(c3ccc(F)cc3)CC2)nc(=S)n(Cc2ccccc2)c1C returned SRC3 TRFRET art 2117, PPARg SRC-3 ag inactive, SRC1 TRFRET art inactive, PPARg SRC1 recr inactive, SRC2 TRFRET art inactive and PPARg SRC2 recr inactive.
`C#CCn1c(=NC(=O)c2ccc(Cl)s2)sc2cccc(OC)c21` gave PPARg SRC-3 ag 30, PPARg SRC1 recr inactive, SRC2 TRFRET art inactive and PPARg SRC2 recr inactive.
Screening CS(=O)(=O)N(CC(=O)NCc1ccncc1)Cc1ccc(Cl)cc1 returned PPARg SRC-3 ag 27.9, PPARg SRC1 recr inactive, SRC2 TRFRET art inactive and PPARg SRC2 recr inactive.
Screening Cc1[nH]c2ccccc2c1SCC(=O)N1CCC(C)CC1 returned SRC3 TRFRET art inactive, PPARg SRC-3 ag inactive, SRC1 TRFRET art inactive, PPARg SRC1 recr inactive, SRC2 TRFRET art inactive and PPARg SRC2 recr inactive.
For CC1CCc2sc(C(=O)Nc3nnc(SCc4ccc(F)cc4)s3)cc2C1 (stereo not drawn) the results were PPARg SRC-3 ag inactive, PPARg SRC1 recr inactive, SRC2 TRFRET art 2241 and PPARg SRC2 recr inactive.
`O=C(Nc1ccc(N2CCCCC2)cc1)c1cncc(Br)c1` gave PPARg SRC-3 ag inactive, PPARg SRC1 recr 20, SRC2 TRFRET art inactive and PPARg SRC2 recr inactive.
Screening CO/N=C/C1CCN(c2ncc(C(F)(F)F)cc2Cl)C1=O (stereo not drawn) returned SRC3 TRFRET art inactive, PPARg SRC-3 ag inactive, SRC1 TRFRET art inactive, PPARg SRC1 recr inactive, SRC2 TRFRET art inactive and PPARg SRC2 recr inactive.
For Nc1nccc(-c2cccs2)n1 the results were SRC3 TRFRET art inactive, PPARg SRC-3 ag inactive, SRC1 TRFRET art inactive, PPARg SRC1 recr inactive, SRC2 TRFRET art 2014 and PPARg SRC2 recr inactive.
For CN(C)c1nc(N(C)C)n(Cc2c(Cl)cccc2Cl)n1 the results were SRC3 TRFRET art inactive, PPARg SRC-3 ag inactive, SRC1 TRFRET art inactive, PPARg SRC1 recr inactive, SRC2 TRFRET art inactive and PPARg SRC2 recr inactive.
Screening CCOC(=O)C1CCCN(c2cc(=O)n(C3CCCCC3)c(=O)[nH]2)C1 (stereo not drawn) returned SRC3 TRFRET art inactive, PPARg SRC-3 ag inactive, SRC1 TRFRET art inactive, PPARg SRC1 recr inactive, SRC2 TRFRET art inactive and PPARg SRC2 recr inactive.
Screening CCO[C@@H]1OC(C(=O)N2CCN(Cc3ccc4c(c3)OCO4)CC2)=C[C@H](c2csc3ccccc23)[C@H]1CCCO returned SRC3 TRFRET art inactive, PPARg SRC-3 ag inactive, SRC1 TRFRET art inactive, PPARg SRC1 recr inactive, SRC2 TRFRET art inactive and PPARg SRC2 recr 23.
Screening CC/C(C)=N/NC(=O)c1[nH]c2ccc(C)cc2c1-c1ccccc1 returned SRC3 TRFRET art inactive, PPARg SRC-3 ag inactive, SRC1 TRFRET art inactive, PPARg SRC1 recr inactive, SRC2 TRFRET art 1988 and PPARg SRC2 recr inactive.
CN(C)c1ccc(CN(C(=O)COc2ccc(Br)cc2)C2CCS(=O)(=O)C2)cc1 (stereo not drawn) was read as PPARg SRC-3 ag inactive, PPARg SRC1 recr inactive, SRC2 TRFRET art inactive and PPARg SRC2 recr inactive.
`CCOC(=O)CS(=O)(=O)c1ccc(O)cc1` gave SRC3 TRFRET art inactive, PPARg SRC-3 ag inactive, SRC1 TRFRET art inactive, PPARg SRC1 recr 21, SRC2 TRFRET art inactive and PPARg SRC2 recr inactive.
For CN(C)S(=O)(=O)c1ccc(C(=O)Nc2nc(-c3cccs3)cs2)cc1 the results were PPARg SRC-3 ag inactive, PPARg SRC1 recr inactive, SRC2 TRFRET art inactive and PPARg SRC2 recr inactive.
Screening Cc1ccccc1CC1(CO)CCCN(C(=O)CCC(=O)c2ccccc2)C1 (stereo not drawn) returned SRC3 TRFRET art inactive, PPARg SRC-3 ag inactive, SRC1 TRFRET art inactive, PPARg SRC1 recr 21.6, SRC2 TRFRET art inactive and PPARg SRC2 recr inactive.
Screening CN1/C(=C\C(=S)Nc2ccccc2)C(C)(C)c2ccccc21 returned SRC3 TRFRET art inactive, PPARg SRC-3 ag inactive, SRC1 TRFRET art inactive, PPARg SRC1 recr inactive, SRC2 TRFRET art 1974 and PPARg SRC2 recr inactive.
For CCOC(=O)c1sc(NC(=O)CSc2nnc(C(C)C)n2C)nc1C the results were PPARg SRC-3 ag inactive, PPARg SRC1 recr inactive, SRC2 TRFRET art inactive and PPARg SRC2 recr inactive.
Screening CCN(CC)S(=O)(=O)c1cccc(NC2=NCC(C)S2)c1 (stereo not drawn) returned SRC3 TRFRET art inactive, PPARg SRC-3 ag inactive, SRC1 TRFRET art inactive, PPARg SRC1 recr inactive, SRC2 TRFRET art inactive and PPARg SRC2 recr inactive.
For CC1CC(C)(C)NC(=S)O1 (stereo not drawn) the results were SRC3 TRFRET art inactive, PPARg SRC-3 ag inactive, SRC1 TRFRET art inactive, PPARg SRC1 recr inactive, SRC2 TRFRET art inactive and PPARg SRC2 recr inactive.
O=C(CCN1C(=O)c2ccccc2C1=O)Nc1ccc(-c2nc3ccccc3o2)cc1 was read as PPARg SRC-3 ag inactive, PPARg SRC1 recr 19, SRC2 TRFRET art inactive and PPARg SRC2 recr inactive.
For CCOC(=O)c1ccc(NC(=O)CCc2nc(-c3ccc(Cl)cc3)no2)cc1 the results were PPARg SRC-3 ag inactive, PPARg SRC1 recr inactive, SRC2 TRFRET art inactive and PPARg SRC2 recr inactive.
For CCN(CC)CCN1C(=O)C(O)=C(C(=O)c2sc(C)nc2C)C1c1cccnc1 (stereo not drawn) the results were PPARg SRC-3 ag inactive, PPARg SRC1 recr inactive, SRC2 TRFRET art inactive and PPARg SRC2 recr inactive.
CC(=O)N1C2CCCCC2S[C@H]2CCCCC21 (stereo partly drawn) was read as PPARg SRC-3 ag inactive, PPARg SRC1 recr inactive, SRC2 TRFRET art inactive and PPARg SRC2 recr inactive.
OCCN=C1CCCc2c1[nH]c1ccc(Br)cc21 was read as PPARg SRC-3 ag inactive, PPARg SRC1 recr 19, SRC2 TRFRET art inactive and PPARg SRC2 recr inactive.
